# This is a sample that favours compounds with a hit; in the whole collection about 22% have one here.
# LmPK inh – LmPK (Leishmania mexicana) enzyme inhibition; Q27686; purified LmPK, Kinase-Glo ATP luminescence, 1 h; Potency, µM (highest dose often 57.5 µM), for the others: at the highest dose activity change, negative = inhibition, actives largely listed as inhibitors; actives 0.37% (n = 290,000); further: potency means the concentration at half of the fitted maximal effect; on the % scale 0 is the no-effect control and ±100 the full control effect
# Target sequence (Q27686 whole entry, looked up): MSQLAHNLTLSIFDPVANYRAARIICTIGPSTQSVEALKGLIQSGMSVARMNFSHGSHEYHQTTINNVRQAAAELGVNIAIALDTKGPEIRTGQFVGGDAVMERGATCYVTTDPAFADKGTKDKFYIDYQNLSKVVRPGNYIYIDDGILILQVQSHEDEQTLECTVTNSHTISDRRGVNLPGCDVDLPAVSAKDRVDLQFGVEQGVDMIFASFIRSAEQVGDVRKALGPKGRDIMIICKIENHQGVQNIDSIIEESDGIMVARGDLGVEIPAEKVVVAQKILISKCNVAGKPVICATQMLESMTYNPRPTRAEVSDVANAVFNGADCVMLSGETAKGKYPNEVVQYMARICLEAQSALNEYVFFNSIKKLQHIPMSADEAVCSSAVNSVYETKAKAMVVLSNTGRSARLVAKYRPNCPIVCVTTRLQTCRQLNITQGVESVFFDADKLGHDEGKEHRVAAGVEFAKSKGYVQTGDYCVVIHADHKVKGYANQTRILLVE
#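 In 50 mM imidazole pH 7.2 with 7 mM MgCl2, LmPK (0.1 nM) turned over PEP (0.5 mM) and ADP (0.1 mM) for 1 h at room temperature. Luciferase read-out of ATP.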
# Shiga toxin inh – Shiga toxin inhibition; actives 9.2% (n = 290,000); Vero cells, Shiga toxin protein synthesis inhibition reporter; inhibition, % at 38.7 µM; in the data active means inhibition mostly above about 28%, no sharp cut-off; inactive means mostly below about 43%; further: 0% is about no effect
# CHX counter – affects cycloheximide protein synthesis inhibition readout, counter-screen | cell reporter, cycloheximide protein synthesis inhibition counterscreen | max response, % | actives 12% (n = 300,000) | AID 2314; in the data active means max response mostly above about 13%, no sharp cut-off; inactive means mostly below about 14%; further: read at 38.3 µM for the half of the compounds with a filed dose; 0% is about no effect
# Pf growth 48h – P. falciparum growth inhibition at 48 hours (one generation) | AID 504832 | P. falciparum luciferase growth in erythrocytes, 48 h | actives 5.9% (n = 310,000) | Potency, µM (series often up to 28.7 µM), inactives show top-dose activity change, negative = inhibition, most hits filed as inhibitors; further: potency means the concentration at half of the fitted maximal effect; on the % scale 0 is the no-effect control and ±100 the full control effect
#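 Cell-based growth assay: transgenic P. falciparum expressing firefly luciferase, cultured in red cells within RPMI 1640 containing 0.5% w/v Albumax, 24 mM bicarbonate and gentamycin. A drop in luciferase activity indicates inhibition.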
# Pf growth 96h – P. falciparum growth inhibition at 96 hours. P. falciparum luciferase reporter growth, 96 h. Potency, µM (series often up to 28.7 µM), for inactives: at the highest dose activity change, negative = inhibition, most hits filed as inhibitors. actives 6.9% (n = 320,000); further: potency means the concentration at half of the fitted maximal effect; on the % scale 0 is the no-effect control and ±100 the full control effect
#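 Compounds incubated with erythrocytes infected by luciferase-expressing P. falciparum (2% hematocrit, 0.05% parasitemia final) for 96 hours, 37 C in 5% CO2. Growth inhibition scored as decreased luciferase luminescence.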
# Starred values were filed as active, the others as inactive; ? = inconclusive; · = no result given; [ ] = another dose, or the depositor's remark. Unless noted, the call rests on the fitted dose curve; in most records, active means well fitted inhibition curve with a large enough effect; inconclusive means small, poorly fitted or top-dose-only effect, or another doubt; inactive means no such curve, though single readings can be large or run the other way.
SMILES,LmPK inh,Shiga toxin inh,CHX counter,Pf growth 48h,Pf growth 96h
Cn1cc(CN2C[C@H]3CC[C@H]2C3)c(-c2ccccc2F)n1,1%,-4,-3,4%,?
COc1cccc(NC(=O)N2CCCCCC2)c1,-2%,46*,74*,100%,27%
CCC(=O)Nc1cc2c3c(c1)CCC(=O)N3CCC2,-1%,-2,-1,-18%,?
CS(=O)(=O)c1nc(-c2ccccc2)cc(-c2ccccc2)c1C#N,3%,-25,2,?,1.7µM*
O=C(CSc1nnc(-c2ccco2)o1)c1ccc(F)c(F)c1,-7%,22,7,6%,11%
COCc1nnc(NC(=O)c2c(-c3c(Cl)cccc3Cl)noc2C)s1,-1%,-11,3,1%,4%
COc1ccc(Cl)cc1NC(=O)C1CCCO1 (configuration not stated),-2%,-15,-9,8%,15%
COc1cccc(C(=O)Nc2ccc(Oc3cccc(C(F)(F)F)c3)nc2)c1,1%,-4,1,9.3µM*,?
N#C/C(=C\c1cccc(O)c1)C(=O)Nc1ccc2c(c1)OCCO2,0%,83*,60*,?,-22%
NC(=O)c1c(NC(=O)c2ccc(F)cc2)sc2c1CCC2,-1%,45*,53*,131%,6%
CC(C)c1ccc(NC(=S)NN2CCN(C)CC2)cc1,-2%,18,1,13%,-31%[1.15 µM]
Cc1cc(C)nc(NS(=O)(=O)c2ccccc2)n1,-2%,-12,-2,26%,41%
O=C1C(Cl)=C(NCC2CCCO2)C(=O)N1CCc1ccccc1 (configuration not stated),3%,56*,57*,107%,1%
Cc1ccccc1C(=O)Nc1cccc(C(=O)N/N=C/c2ccc3c(c2)OCO3)c1,2%,55*,20*,3%,3%
O=C(/C=C/c1ccccc1[N+](=O)[O-])c1ccccc1Br,-2%,47*,14*,?,13%
CCCCc1nc2cc(C(=O)N3CCC[C@H]3CO)ccc2o1,-1%,39*,20*,58%,?
CCC(C)n1c(NC(=O)c2ccccc2)c(C#N)c2nc3ccccc3nc21 (configuration not stated),2%,-14,-2,3.7µM*,2.9µM*
CCCCn1c(SCC(=O)Nc2nccs2)nc2ccccc2c1=O,2%,-16,-3,-11%,44%
O=C(Nc1nnc(N2CCCCCC2)s1)c1cc(-c2ccc(Br)cc2)on1,4%,-7,-6,11%,?
CCN1C(=O)/C(=C2/C=Cc3ccccc3N2CC)SC1=S,-3%,81,14*,0%,?
Cc1ccc(Cn2cnc3ccccc32)cc1,-2%,18,7,3%,·
COc1ccc(C(C(=O)NC2CCCC2)N(C(=O)c2ccco2)c2cc3c(cc2C(C)=O)OCO3)cc1 (configuration not stated),-6%,-5,-1,-25%,-10%
Cc1noc(C)c1COc1ccccc1C(=O)N1CCN(S(=O)(=O)c2cccc(Cl)c2)CC1,·,·,·,?,-25%
COc1ccc([N+](=O)[O-])cc1NCc1ccccc1,-3%,-3,20,18%,3.3µM*
C/C(=N\Nc1nc2ccccc2[nH]1)c1cc2ccccc2o1,?,39*,25*,0%,?
SMILES,LmPK inh,Shiga toxin inh,CHX counter,Pf growth 48h,Pf growth 96h
c1ccc(Cc2nc3ccccc3n2Cc2ccccc2)cc1,3%,-13,-1,?,?
COc1cc(C2Nc3ccccc3C(=O)N2c2ccc3c(c2)OCCO3)ccc1OCC(C)C (configuration not stated),-12%,61*,31*,-22%,·
CCOc1c(C)cnc2c1c(=O)n(Cc1ccc(Cl)cc1)c(=O)n2C,-2%,-15,-1,-10%,?
CCCCNc1nc2ccccc2n1CC(=O)N1CCc2ccccc2C1,10%,-13,-10,12µM*,3.7µM*
CS(=O)(=O)c1ccc(Cl)c(NC(=O)CSc2n[nH]c(-c3cccs3)n2)c1,·,·,·,-11%,1%
Cc1ccc(C)c(Cn2nnc3c(=O)[nH]c(C4CCN(C(=O)c5cccs5)CC4)nc32)c1,10%,3,-4,·,-23%
CCn1cc(C(=O)NN)c(=O)c2cc(F)c(N3CCN(C)CC3)cc21,3%,-7,-1,?,12µM*
CNC(C)C#Cc1c(-c2cc(OC)c(OC)c(OC)c2)noc1C (configuration not stated),1%,7,1,?,15µM*
COc1ccc(-c2nnc3cccc(Cl)n23)c(OC)c1,-6%,43*,10*,16%,15%
Oc1cc2c(cc1O)[C@H]1c3ccc(O)c(O)c3OC[C@@]1(O)C2,·,·,·,3.7µM*,6.6µM*
CSC(=NC#N)N1CCN(C(c2ccccc2)c2ccccc2)CC1,-2%,-3,8,?,?
CC1=NN(c2nc(-c3ccc(Cl)cc3)cs2)C(=O)C1,4%,-18,15*,3%,115%
c1ccc(Cn2nnc3c(NCC4CCCO4)ncnc32)cc1 (configuration not stated),0%,56,9,42%,12µM*
c1ccc(-n2cc(CN3CCCC3)c(-c3ccc4c(c3)OCO4)n2)cc1,3%,-2,8,5.2µM*,?
CCOc1ccc(-c2nnc(SCC(=O)O)n2Cc2ccccc2)cc1,4%,·,-3,20%,0.93µM*
CC(OC(=O)Cn1cnc2c1c(=O)n(C)c(=O)n2C)C(=O)NC(C)c1ccc(Cl)cc1Cl (configuration not stated),·,·,·,?,45%
Cc1cc(C(=O)CSc2nncn2C)c(C)n1-c1ccccc1,-14%,59*,34*,120%,176%
COC1CCN(C(=O)c2ccc3oc(Cc4ccc(Cl)cc4)nc3c2)CC1,-3%,-4,10,-4%,220%
CC1CN=C(Nc2ccc(F)cc2)S1 (configuration not stated),1%,-1,-1,4%,13%
CCc1ccccc1N1C(=O)CN(Cc2cc(OC)c(OC)c(OC)c2)C1=S,0%,-7,-4,5.2µM*,?
COc1ccccc1NC(=O)CN1CCN(C(=O)C2CCCO2)CC1 (configuration not stated),2%,-5,-2,-6%,26%
